The supplement of paper PMC8253809
Where “and” joins values, the source holds several entries; their conditions need not be identical. Identical values can stand only once.

How the values were obtained:
Assay in all cases: growth inhibition (% activity, log2 RLU normalised to DMSO / staurosporine); higher = more growth inhibition
Details in all cases: 33 µM
DIPGX29 = system: DIPGX29 (H3.3 K27M diffuse intrinsic pontine glioma line)
Method in brief: (§1)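 For each approved drug, the growth-inhibition value is the replicate median of per-plate normalised CellTiter-Glo data. Luminescence was log2-transformed and expressed as % activity between solvent and positive control wells. Drugs were applied in triplicate at a single final concentration of about 33 μM for 7 days at 37 °C, 5% CO2 to pHGG cell lines and H9-derived neural stem cells.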

DIPGX37 = system: DIPGX37 (H3.3 K27M diffuse intrinsic pontine glioma line)
Method in brief: as §1

DIPGX7 = system: DIPGX7 (H3.3 K27M diffuse intrinsic pontine glioma line)
Method in brief: as §1

DIPGX9 = system: DIPGX9 (diffuse intrinsic pontine glioma line)
Method in brief: as §1

HGGX39 = system: HGGX39 (paediatric high-grade glioma line)
Method in brief: as §1

HGGX6 = system: HGGX6 (H3.3 G34R paediatric high-grade glioma line)
Method in brief: as §1

HNSC = system: HNSC
Method in brief: as §1

SUDIPGIV = system: SUDIPGIV (diffuse intrinsic pontine glioma line)
Method in brief: as §1

SUDIPGVI = system: SUDIPGVI (diffuse intrinsic pontine glioma line)
Method in brief: as §1

SUDIPGXIII = system: SUDIPGXIII (diffuse intrinsic pontine glioma line)
Method in brief: as §1

Structure (SMILES)	growth inhibition (DIPGX29)	growth inhibition (DIPGX37)	growth inhibition (DIPGX7)	growth inhibition (DIPGX9)	growth inhibition (HGGX39)	growth inhibition (HGGX6)	growth inhibition (HNSC)	growth inhibition (SUDIPGIV)	growth inhibition (SUDIPGVI)	growth inhibition (SUDIPGXIII)
CCOC(=O)C1=C(C)NC(C)=C(C(=O)OCC)C1c1ccccc1/C=C/C(=O)OC(C)(C)C	5.9%	-3.39%	7.49%	4.68%	24.1%	2.24%	46.6%	12.7%	1.91%	7.34%
CC[N+](CC)(CC)CCOc1cccc(OCC[N+](CC)(CC)CC)c1OCC[N+](CC)(CC)CC	2.95%	4.13%	2.35%	3.16%	2.47%	0.26%	1.9%	-0.653%	3.43%	-2.39%
CNCC[C@H](Oc1cccc2ccccc12)c1cccs1	3.5%	4.35%	4.07%	2.42%	5.92%	4.8%	16.9%	2.42%	4.44%	-1.12%
N=C(N)N	-0.83%	2.64%	1.54%	0.0493%	0.625%	-0.897%	7.78%	1.72%	-0.000495%	-1.47%
CCOC(=O)[C@H](CCc1ccccc1)N[C@@H](C)C(=O)N1Cc2ccccc2C[C@H]1C(=O)O	1.41%	1.99%	3.28%	3.18%	5.5%	3.4%	5.54%	3.99%	0.712%	0.247%
Cc1ccc(C(=O)C(C)CN2CCCCC2)cc1 (stereo not given)	0.542%	0.69%	0.522%	0.564%	1.58%	2.83%	-0.193%	-0.938%	-0.166%	0.909%
CCCCOc1ccc(CC(=O)NO)cc1	4.76%	1.97%	54.5%	3.15%	12.5%	12.9%	17.1%	3.36%	-3.3%	-0.824%
COc1cc(OC)c(C(=O)CCCN2CCCC2)c(OC)c1	-0.72%	1.82%	0.0577%	0.123%	1.04%	-0.405%	-0.558%	-0.0523%	0.936%	2.53%
CC(C[N+](C)(C)C)OC(N)=O (stereo not given)	-2.19%	0.0509%	-1.77%	0.0426%	-1.35%	-2.06%	-4.04%	-1.69%	-2.52%	0.126%
COc1cc2nc(N3CCN(C(=O)C4COc5ccccc5O4)CC3)nc(N)c2cc1OC (stereo not given)	0.458%	2.32%	1.34%	0.0132%	2.47%	1.58%	-0.951%	-3.82%	1.52%	2.13%
CO/N=C(\C(=O)N[C@@H]1C(=O)N2C(C(=O)O)=C(CSC(=O)c3ccco3)CS[C@H]12)c1csc(N)n1	-1.65%	1.16%	-1.04%	-0.83%	0.968%	-1.16%	-1.6%	1.14%	-0.598%	0.953%
Cc1cc(-n2c(=O)[nH]c(=O)n(C)c2=O)ccc1Oc1ccc(SC(F)(F)F)cc1	1.92%	4.99%	3.64%	1.95%	4.82%	2.18%	5.28%	2.64%	4.98%	-0.649%
C[N+](C)(CCOc1ccccc1)Cc1ccccc1.O=C([O-])c1cc2ccccc2cc1O	-1.73%	0.336%	-2.4%	-0.621%	-1.29%	-2.23%	-1.38%	2.44%	1.1%	-1.56%
N[C@H](Cc1ccccc1)C(=O)O	1.07%	4.02%	1.99%	1.11%	3.77%	0.895%	14.5%	3.32%	2.63%	2.11%
CC(=O)OCC(=O)[C@@]1(O)CC[C@H]2[C@@H]3CCC4=CC(=O)CC[C@]4(C)[C@H]3C(=O)C[C@@]21C	-5.36%	-1.7%	-1.09%	-3.1%	-6.61%	-4.47%	6.87%	-5.64%	-7.69%	-0.171%
Cc1ccc(C(=O)c2ccc(CC(=O)O)n2C)cc1	-0.189%	-0.055%	0.146%	0.57%	0.449%	-0.641%	2.18%	-4%	1.82%	-0.302%
C[C@]12C=CC(=O)C=C1CC[C@@H]1[C@@H]2C(=O)C[C@@]2(C)[C@H]1CC[C@]2(O)C(=O)CO	-2.83%	-1.18%	-0.368%	-2.35%	-1.89%	-3.12%	-4.28%	-3.78%	-6.66%	1.72%
Cc1cnc(C(=O)O)c[n+]1[O-]	1.49%	2.38%	1.7%	5.6%	1.15%	2.68%	3.09%	1.14%	1.26%	0.57%
COC(=O)Nc1nc2cc([S+]([O-])c3ccccc3)ccc2[nH]1 (stereo not given)	4.96%	6.45%	4.77%	5.87%	4.89%	4.72%	19.2%	6.67%	5.46%	0.605%
CCn1cc(C(=O)O)c(=O)c2cc(F)c(N3CCN(C)CC3)cc21	0.946%	0.351%	1.65%	1.44%	2.84%	0.565%	3.22%	1.47%	1.27%	1.57%
NC(=O)N/N=C/c1ccc([N+](=O)[O-])o1	0.652%	0.147%	0.615%	0.733%	1.49%	0.622%	2.46%	-1.17%	1.04%	-0.395%

Structure (SMILES)	growth inhibition (DIPGX29)	growth inhibition (DIPGX37)	growth inhibition (DIPGX7)	growth inhibition (DIPGX9)	growth inhibition (HGGX39)	growth inhibition (HGGX6)	growth inhibition (HNSC)	growth inhibition (SUDIPGIV)	growth inhibition (SUDIPGVI)	growth inhibition (SUDIPGXIII)
NC[C@@H]1O[C@H](O[C@H]2[C@@H](O)[C@H](O[C@@H]3[C@@H](O)[C@H](N)C[C@H](N)[C@H]3O[C@H]3O[C@H](CO)[C@@H](O)[C@H](O)[C@H]3N)O[C@@H]2CO)[C@H](N)[C@@H](O)[C@@H]1O	0.301%	2.89%	0.972%	0.973%	1.1%	1.84%	-2.1%	-0.26%	0.401%	0.0349%
COc1ccccc1OCC(O)CN1CCN(CC(=O)Nc2c(C)cccc2C)CC1 (stereo not given)	-3.85% and 2.95%	-0.299% and 2.63%	-1.1% and 4.84%	-2.23% and 2.88%	-2.5% and 3.07%	-1.8% and 1.36%	-2.11% and 14%	-2.68% and 2.7%	-1.9% and -0.296%	-2.34% and -1.26%
C[C@@](Cc1ccc(O)c(O)c1)(NN)C(=O)O	-0.229%	0.519%	-0.935%	2.31%	-0.733%	0.427%	-1.19%	0.65%	2.9%	1.25%
COc1ccc2cc([C@H](C)C(=O)O)ccc2c1	-0.22%	-1.1%	-0.43%	0.193%	-0.312%	0.298%	0.9%	-2.72%	0.358%	0.579%
CCCCCCCCOc1ccccc1C(=O)Nc1ccc(C(=O)OCC[N+](C)(CC)CC)cc1	1.1%	-1.75%	3.53%	2.15%	53.7%	10.8%	1.89%	4.07%	-1.27%	2.78%
OCC(CO)N[C@H]1C[C@](O)(CO)[C@@H](O)[C@H](O)[C@H]1O	-0.323%	0.847%	-1.4%	0.186%	0.139%	-0.0513%	-1.53%	-0.574%	0.28%	0.0745%
NC(=O)OCC(COC(N)=O)c1ccccc1	1.09%	2.98%	1.52%	0.912%	0.666%	0.329%	2.74%	0.15%	2.19%	1.32%
CO[C@H]1C(=O)[C@]2(C)[C@@H](OC)C[C@H]3OC[C@@]3(OC(C)=O)[C@H]2[C@H](OC(=O)c2ccccc2)[C@]2(O)C[C@H](OC(=O)[C@H](O)[C@@H](NC(=O)OC(C)(C)C)c3ccccc3)C(C)=C1C2(C)C	6.45%	5.31%	8.93%	18.4%	26.1%	12.9%	70.7%	22.5%	3.28%	2.32%
COc1ccc(Cl)cc1C(=O)NCCc1ccc(S(=O)(=O)NC(=O)NC2CCCCC2)cc1	-0.549%	1.98%	-0.628%	-1.16%	1.11%	0.0176%	2.28%	0.343%	1.26%	-1.12%
OC(Cn1cncn1)(Cn1cncn1)c1ccc(F)cc1F	0.884%	-0.267%	1.06%	1.31%	1.3%	1.42%	1.54%	-0.234%	1.91%	0.862%
CN(C(=O)CN(CCO)CC(=O)N(C)C(C)(C)Cc1ccccc1)C(C)(C)Cc1ccccc1	11.3%	3.37%	29%	4.47%	9.74%	2.56%	53.1%	3.05%	6.12%	10.4%
Cc1cc(C)nc(NS(=O)(=O)c2ccc(N)cc2)n1	-2.92%	0.0741%	-1.22%	-1.22%	-1.68%	-2.24%	4.45%	-1.47%	-1.67%	0.778%
COC(=O)[C@H](c1ccccc1Cl)N1CCc2sccc2C1	-1.33%	-0.314%	-0.551%	-0.762%	-0.681%	-0.144%	-2.08%	-1.84%	0.653%	1.29%
Nc1nc2[nH]cc(CCc3ccc(C(=O)N[C@@H](CCC(=O)O)C(=O)O)cc3)c2c(=O)[nH]1	1.3%	1.02%	2.83%	0.403%	-0.372%	-2.22%	-0.517%	2.12%	-1.22%	1.32%
O=C1C(=O)c2ccccc2C(O)=C1C1CCC(c2ccc(Cl)cc2)CC1 (stereo not given)	1.86%	-1.09%	2.26%	2%	1.71%	0.641%	2.01%	3.44%	2.48%	1.82%
CCOC(=O)[C@H](CCc1ccccc1)N[C@@H](C)C(=O)N1[C@H](C(=O)O)C[C@@H]2CCC[C@@H]21	-3.8%	-1.96%	-1.64%	-2.68%	-4.08%	-5.1%	1.84%	-2.04%	-7.46%	-2.12%
Cn1cnc([N+](=O)[O-])c1Sc1ncnc2[nH]cnc12	15.9%	9.81%	21.6%	13.8%	18.2%	18.5%	55.8%	32.2%	8.24%	17.1%
C[C@@H]1CC(=O)NN=C1c1ccc(NN=C(C#N)C#N)cc1	1.15%	-0.996%	1.39%	4.28%	4.26%	2.45%	5.57%	5.05%	1.51%	0.449%
NCCCC(O)(P(=O)(O)O)P(=O)(O)O	-0.387%	-3.88%	0.704%	0.583%	-0.159%	-0.423%	1.02%	-0.208%	1.59%	0.669%
CN(C)CCCN1c2ccccc2CCc2ccccc21	-0.201%	2.87%	0.728%	1.54%	6.76%	3.35%	3.17%	2.4%	-0.367%	2.4%
CCOC(=O)C1=C[C@]2(CC)CCCN3CCc4c(n1c1ccccc41)[C@@H]32	-2.05%	0.343%	1.55%	0.728%	0.726%	-1.58%	34.5%	1.95%	0.167%	3.3%
